In the library only some 4.1% were active in any assay of this set; here they are far more common.
TIM10 inh – growth inhibitors of TIM10 yeast strain | inhibition, % at 10 µM | 1.4% of 330,000 active | AID 463195 | S. cerevisiae TIM10 strain growth, BacTiter-Glo luminescence, 24 h;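 active means inhibition of 40% or more at the single tested concentration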;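 further: wild-type TIM10 isogenic control strain grown at permissive 25 °C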
tim23-1 inh – inhibits growth of tim23-1 mutant yeast; inhibition, % at 20 µM; 1.3% of 330,000 active; AID 463212; S. cerevisiae tim23-1 growth, BacTiter-Glo luminescence, 24 h;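 active means growth inhibition of the mutant yeast at or above 50%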;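 further: temperature-sensitive mutant grown at 25 °C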
NLRP3 yeast inh – blocks the NALP3 inflammasome reconstituted in yeast | Yeast reconstituted NLRP3/ASC/caspase-1, beta-gal luminescence, 24 h | inhibition, % at 10 µM | 0.39% of 330,000 active | AID 2825;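 active means inhibition of 50% or more; inactive means inhibition below 50%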
NALP1 yeast inh – NALP1 inhibition; S. cerevisiae NALP1/ASC/caspase-1 growth, X-gal OD620, 72 h; inhibition, % at 10 µM; 0.61% of 280,000 active; AID 2071; in the data active means inhibition mostly above about 24%, no sharp cut-off; inactive means mostly below about 32%
tim10-1 inh – tim10-1 yeast growth inhibition; S. cerevisiae tim10-1 ts strain growth, BacTiter-Glo, 24 h; inhibition, % at 20 µM; 2.2% of 330,000 active; AID 463190;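 active means inhibition of at least 40%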;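 further: mutant grown at 25 °C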
A number is an active result; – = inactive; · = not tested or not shown.

SMILES	TIM10 inh	tim23-1 inh	NLRP3 yeast inh	NALP1 yeast inh	tim10-1 inh
CNS(=O)(=O)c1cnccc1N1CCN(c2cccc(Cl)c2)CC1	–	–	–	·	–
CN(C)c1nc(Nc2ccc(F)cc2)nc(Oc2ccc(F)cc2)n1	–	–	–	–	–
Oc1ccc(Cl)cc1-c1cc(C(F)(F)C(F)F)nc(-c2ccccc2)n1	–	–	–	43	–
Cc1c(O)cc2n(c1=O)-c1ccc(Cl)cc1C2(C)C	–	–	–	–	–
O=C(CC1Sc2ncnn2C1=O)Nc1ccc(Br)cc1 (stereo not given)	–	–	–	85	–
Cc1ccccc1OCc1csc(N)n1	–	–	–	45	–
CC(=O)N1CCc2cc(S(=O)(=O)NC(Cc3ccccc3)C(=O)Nc3cc(C)ccn3)ccc21 (stereo not given)	–	–	–	38	–
CC1(C)CC(=O)C2=C(C1)OC(N)=C(C#N)C2C1CC=CCC1 (stereo not given)	–	–	–	–	–
Cc1ccccc1CN1CCN(C(=O)c2ccc(F)cc2)CC1	–	–	–	–	–
C[C@H](NC(=O)c1ccccc1Cl)C(=O)OC(C(=O)Nc1cc(C(F)(F)F)ccc1Cl)c1ccccc1 (stereo not given in full)	–	–	–	35	–
COc1ccccc1Nc1nc(-c2ccc3c(c2)NC(=O)CO3)cs1	–	–	–	–	–
CCc1cc(-c2[nH]ncc2-c2ccc(OC)cc2)c(O)cc1O	–	–	–	–	–
CCOC(=O)C(=Cc1cc(=O)c(OC)co1)C(=O)OCC	·	·	·	85	·
CCN1CCCC1CN(Cc1cc2ccc(C)cc2[nH]c1=O)C(=S)Nc1ccccc1C(=O)OC (stereo not given)	–	–	–	37	–
CCc1ccc2[nH]c(=O)c(CN(Cc3ccco3)C(=S)NCC3CCCO3)cc2c1 (stereo not given)	–	–	–	38	–
O=C(CSc1ccc(C(F)(F)F)cn1)Nc1ccccc1	–	–	–	–	–
Cc1ccc(CN2C(=O)CCSc3ccc(Cl)cc32)cc1	–	–	–	36	–
CCCC(=O)NC(c1ccc(N(C)C)cc1)c1ccc2cccnc2c1O (stereo not given)	–	–	–	–	–
C#CCN(C)CCCOc1ccc(Cl)cc1Cl	–	–	–	56	–
Cc1c(NCc2ccccc2O)c(=O)n(-c2ccccc2)n1C	–	–	–	38	–
O=C(NC(=S)Nc1ccccc1)c1cc([N+](=O)[O-])ccc1N1CCOCC1	–	–	–	26	–
COc1ccc(CCC(C)N(C)Cc2ccccc2)cc1 (stereo not given)	–	–	–	30	–
O=C(Nc1ccccc1)c1ccc(S(=O)(=O)N2CCCC2)cc1	–	–	–	–	–
C/[N+]([O-])=C\CC(=O)c1ccc(-c2ccccc2)cc1	–	–	–	29	–
Cc1nc2scc(C)n2c(=O)c1S(=O)(=O)Nc1ccc(N2CCOCC2)c(Cl)c1	–	–	–	–	–
SMILES	TIM10 inh	tim23-1 inh	NLRP3 yeast inh	NALP1 yeast inh	tim10-1 inh
CCS(=O)(=O)c1ncc(Cl)c(C(=O)Nc2ccc(C)cc2)n1	–	–	–	–	–
COc1ccc(NC(=S)NCCc2c[nH]c3ccc(OC)cc23)c(OC)c1	–	–	–	29	–
O=C1CC(Sc2ncccn2)C(=O)N1c1ccccc1 (stereo not given)	–	–	–	–	–
CCCCCC(=O)Nc1ncc2c(n1)CC(c1cccs1)CC2=O (stereo not given)	–	–	–	38	–
Cc1cc(C)cc(NC(=O)c2cnn(-c3ccccc3)c2C2CCNCC2)c1	–	–	–	23	–
CCOc1cc(CNC2CCCC2)cc(Cl)c1OCc1ccc(F)cc1	–	–	–	97	–
Cc1ccccc1NC(=O)C(=Cc1ccc(C(=O)O)cc1)C(=O)Nc1ccccc1C	·	·	·	–	·
Cn1cccc1/C=C(/C#N)C(N)=S	–	–	–	–	–
C[C@@]12CCC3[C@@](CCC4[C@@]3(C)CCC[C@@]4(C)C(=O)Nc3ccc(Cl)cc3)(CC1=O)C2 (stereo not given in full)	–	–	–	·	–
CSC(=S)NCc1cccnc1	–	–	–	–	–
CCN(CC)C(c1ccc(F)cc1)c1nnnn1C1CCCCC1 (stereo not given)	–	–	–	–	–
CCOC(=O)c1c(-c2ccccc2)cn2ccccc12	–	–	–	25	–
CSCC[C@@H](C(=O)O)N1Cc2ccccc2C1=O	–	–	–	39	–
